The full ranking holds about 33,000 sequences; the median of “e-score” is about -0.037, and the highest 2% start at about 0.34. For the sample, the highest values were picked, then their nearest neighbours and some sequences at random.
target: T1, GST-Rok (full length) (Bacillus subtilis subsp. subtilis str. …, UniProt O34857 1-191); assay: protein binding microarray; Rok is a gene silencer of Bacillus subtilis; high values mean tight binding; settings: protein: recombinant; tags: GST (pTH5325, pDEST15-Magic modified); dsDNA, one strand shown
T1 sequence: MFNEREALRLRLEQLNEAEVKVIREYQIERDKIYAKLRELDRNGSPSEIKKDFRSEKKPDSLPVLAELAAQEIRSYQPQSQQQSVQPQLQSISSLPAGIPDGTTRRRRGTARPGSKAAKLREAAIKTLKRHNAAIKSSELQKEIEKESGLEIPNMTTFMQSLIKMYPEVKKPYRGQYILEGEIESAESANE
Outline: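 Every oligonucleotide joins a 25-mer constant primer to a 35-mer variable part drawn from a de Bruijn sequence of order 10, so each non-palindromic 8-mer appears at least 32 times and each palindromic 8-mer 16 times. The preference for every 8-mer is reported as a unitless, rank-based enrichment score (E-score). This score spans 0.5 for the most favored 8-mer to −0.5 for the most disfavored.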

Row | Sequence | binding signal
1 | GATAATTA | 0.223 E-score
2 | AATAATAA | 0.364 E-score
3 | CCTAGTTA | 0.209 E-score
4 | GGGATATA | 0.221 E-score
5 | CGCTAGTA | 0.31 E-score
6 | AGAGACTA | 0.093 E-score
7 | ATAACTTG | 0.289 E-score
8 | AATACTTC | 0.235 E-score
9 | AATAACCT | 0.0317 E-score
10 | GCTAGCTA | 0.156 E-score
11 | AAGATATA | 0.313 E-score
12 | GGAATTAA | 0.111 E-score
13 | GCTGAAAA | -0.146 E-score
14 | AAATGCTC | -0.142 E-score
15 | GTATAAAA | 0.343 E-score
16 | CTACTACC | 0.303 E-score
17 | GCGGATCA | -0.193 E-score
18 | CTCTTTAC | 0.158 E-score
19 | GACTTTCA | -0.125 E-score
20 | AGTACGTA | 0.332 E-score
21 | ATTAAGAA | 0.154 E-score
22 | GGGTAGTA | 0.238 E-score

Row | Sequence | binding signal
23 | CACGTATA | 0.243 E-score
24 | GAACTACC | 0.338 E-score
25 | ATTAGCAA | 0.0548 E-score
26 | GTTACATA | 0.212 E-score
27 | AACTAGTT | 0.441 E-score
28 | CTATTTTA | 0.325 E-score
29 | AAATATCC | 0.127 E-score
30 | GACTTATA | 0.257 E-score
31 | CGTAGTAC | 0.202 E-score
32 | GATATGGA | 0.139 E-score
33 | ATGCGAGA | 0.00939 E-score
34 | TGATGCAA | -0.0283 E-score
35 | AGTTCTAC | 0.383 E-score
36 | CCATGTAC | 0.193 E-score
37 | ATGGGCTA | 0.0395 E-score
38 | AAGTGACG | 0.0469 E-score
39 | GTAATACA | 0.247 E-score
40 | AACAAATA | 0.295 E-score
41 | GGCAGTAC | -0.0236 E-score
42 | AAATTATT | 0.296 E-score
43 | GAGCTACA | 0.0398 E-score
44 | GTCGCTAA | 0.16 E-score

Row | Sequence | binding signal
45 | ATAGTTGA | 0.228 E-score
46 | AATATAAC | 0.193 E-score
47 | CATATACA | 0.258 E-score
48 | AATACTGT | 0.171 E-score
49 | ACTATAGC | 0.164 E-score
50 | CCACTATA | 0.162 E-score
51 | CTGCAATA | 0.13 E-score
52 | CAAACGAA | 0.108 E-score
53 | AGATTGGC | 0.136 E-score
54 | ACGGTAGG | 0.137 E-score
55 | TATAACGA | 0.245 E-score
56 | GATATCTA | 0.4 E-score
57 | TCATATAA | 0.192 E-score
58 | CCCGTTTC | -0.0198 E-score
59 | GGCATCTA | -0.0204 E-score
60 | AACTATAG | 0.331 E-score
61 | GATAGTAA | 0.406 E-score
62 | ACACATGA | 0.211 E-score
63 | ACTAAAAC | 0.303 E-score
64 | ACTAATAT | 0.385 E-score
65 | CGATAGAG | -0.134 E-score
66 | ATAGTTAC | 0.349 E-score

Row | Sequence | binding signal
67 | GTAGCTAA | 0.373 E-score
68 | CTCCATTC | 0.0472 E-score
69 | CATTAGTA | 0.227 E-score
70 | GCGACTTA | 0.0295 E-score
71 | GGCATTAA | -0.00985 E-score
72 | TAGTTACA | 0.349 E-score
73 | ATGGTATA | 0.381 E-score
74 | GTTGGCGA | -0.0273 E-score
75 | ACCCTCGC | -0.0467 E-score
76 | AGTAGTAG | 0.349 E-score
77 | AGCGTGGG | -0.179 E-score
78 | ACTTGATG | -0.00809 E-score
79 | AGGTAGAT | 0.359 E-score
80 | GAAAACCA | -0.118 E-score
81 | GTGTAGTA | 0.379 E-score
82 | CATTCTAG | 0.259 E-score
83 | CTTTTATC | 0.118 E-score
84 | TAGTATAA | 0.404 E-score
85 | CTGGTAAC | 0.176 E-score
86 | CGCTACTA | 0.28 E-score
87 | CAAACTAC | 0.43 E-score

Source: article PMC6212790, “How bacterial xenogeneic silencer rok distinguishes foreign from self DNA in its resident genome”
